PubChem BioAssay (EPA / NIEHS)
Results filed as inconclusive are left out. Calls of active or inactive are those of the source. The calls were made as follows: active = hit-call score of the fitted dose curve at least 0.9, where 1 is the maximum; inconclusive = response in the unintended direction; inactive = score below 0.9.

Read-out: organic anion transporter (SLCO1B1), SLCO1B1 (gene 10599)
Experiment: CLD_SLCO1B1_6hr: CellzDirect (CLD) Gene Expression Assay for organic anion transporter (SLCO1B1) at 6 hours (AID 2283668);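 also: active means mRNA induction above DMSO baseline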
Description: CLD_6hr is a cell-based, multiplexed-readout assay that uses hepatocyte, a human liver primary cell, with measurements taken at 6 hours after chemical dosing in a 96-well plate.CLD_SLCO1B1_6hr is one of 16 assay component(s) measured or calculated from the CLD_6hr assay. It is designed to make measurements of mRNA induction, a form of inducible reporter, as detected with chemiluminescence signals by Quantitative Nuclease Protection Assay (qNPA) technology.Data from the assay component CLD_SLCO1B1_6hr was analyzed at the endpoint, CLD_SLCO1B1_6hr, in the positive analysis fitting direction relative to DMSO as the negative control and baseline of activity. Using a type of inducible reporter, gain-of-signal activity can be used to understand changes in the reporter gene as they relate to the gene SLCO1B1. Furthermore, this assay endpoint can be referred to as a primary readout. To generalize the intended target to other relatable targets, this assay endpoint is annotated to the transporter intended target family, where subfamily is organic anion transporter.
Human hepatocyte cultures were treated daily for two consecutive days with fresh dosing solutions containing appropriate concentrations of the 320 ToxCast chemicals (chemical identities were blinded to CellzDirect and other ToxCast collaborators), vehicle control (0.2% DMSO), and positive control inducers as summarized in Table 1. Due to the large number of treatment groups and chemicals examined, the ToxCast chemicals were divided into two groups (spanning two independent cultures of hepatocytes from separate donor preparations (Hu778: ToxCast plates 1 and 2; Hu776: ToxCast plates 3 and 4). Each preparation of human hepatocyte cultures was treated with respective vehicle control, medium only control, set of six positive controls/reference chemicals for the five hepatic receptor pathways, and a subset of eight of the ToxCast chemicals (indoxacarb, pyrithiobac-sodium, norflurazon, cyhalofop-butyl, methomyl, thiram, acetochlor, and propiconazole). These replicate data, coupled with internal replicates designed within the blinded ToxCast chemical library, provided additional data to evaluate interindividual differences between hepatocyte preparations and their potential impact on chemical profiles.Cell morphology and integrity were evaluated using phase-contrast microscopy as an indicator of hepatocyte cell health (Tyson & Green, 1987). Cultures for each treatment group (i.e., media, vehicle [0.2% DMSO], positive control inducers [multiple concentrations], and the ToxCast chemicals [multiple concentrations]) were observed and cell morphology was assessed relative to vehicle control cultures at each harvest time point (0, 6, 24, or 48 h). […] Images were evaluated at the conclusion of the study to assess changes in cell integrity and account for the effects of chemical exposure on uncharacteristic changes in concentration-dependent gene expression profiles. The results from these determinations of apparent cytotoxicity were annotated (yes/no) alongside the corresponding qNPA data for reference.At the conclusion of each treatment period, hepatocyte cultures (96-well) were washed with 1 volume of HBSS, lysed by addition of 25 ul ArrayPlate lysis buffer (HTG, Tucson, AZ), and 70 ul/well of Denaturation Oil, denatured by incubation at 95C for 10 min, and frozen at approximately -70C until analysis by nuclease protection assay (qNPA) (Roberts et al., 2007). For qNPA analysis, cell lysates were thawed at 50C for approximately 30 min, qNPA probes were added, and samples were incubated at 95C for 10 min to begin the detection process by denaturing the target RNA, dissociating the duplexes and secondary structure hybridization. At the conclusion of the hybridization period, S1 nuclease reagent was added to each sample to digest all nonprotected nucleotides at 50C for 60-90 min. […]

Row | Compound | outcome
1 | N#Cc1cc(Br)c(O)c(Br)c1 | inactive
2 | CC1COC(Cn2cncn2)(c2ccc(Oc3ccc(Cl)cc3)cc2Cl)O1 (centres undefined) | inactive
3 | CCON=C(CC)C1=C(O)CC(c2c(C)cc(C)cc2C)CC1=O (centres undefined) | inactive
4 | CCCN(CCC)c1c([N+](=O)[O-])cc(S(N)(=O)=O)cc1[N+](=O)[O-] | inactive
5 | COc1nc(C)nc(NC(=O)NS(=O)(=O)c2ccccc2Cl)n1 | inactive
6 | CCCCOC(=O)c1ccccc1C(=O)OCCCC | inactive
7 | COC(=O)C=C(C)OP(=O)(OC)OC | inactive
8 | CCCCC(CC)COC(=O)c1ccccc1C(=O)OCC(CC)CCCC (centres undefined) | inactive
9 | Oc1ccccc1-c1ccccc1 | inactive
10 | Cc1ccc(-c2c(Cl)nc(C#N)n2S(=O)(=O)N(C)C)cc1 | inactive
11 | CCNc1nc(Cl)nc(NC(C)C)n1 | inactive
12 | O=C(O)c1nc(Cl)ccc1Cl | inactive
13 | COc1nc(NC(C)C)nc(NC(C)C)n1 | inactive
14 | COC(=O)C(C)Oc1ccc(Oc2ccc(Cl)cc2Cl)cc1 (centres undefined) | inactive
15 | CCCCNC(=O)n1c(NC(=O)OC)nc2ccccc21 | inactive
16 | CCOc1cc(Oc2ccc(C(F)(F)F)cc2Cl)ccc1[N+](=O)[O-] | inactive
17 | OC(c1ccc(Cl)cc1)(c1cncnc1)c1ccccc1Cl (centres undefined) | inactive

Row | Compound | outcome
18 | CCOC(=O)CC(SP(=S)(OC)OC)C(=O)OCC (centres undefined) | inactive
19 | Cc1c(F)c(F)c(COC(=O)C2C(/C=C(\Cl)C(F)(F)F)C2(C)C)c(F)c1F (centres undefined) | inactive
20 | CCCCNC(=O)OCC#CI | inactive
21 | C=CCC1=C(C)C(OC(=O)C2C(C=C(C)C)C2(C)C)CC1=O (centres undefined) | inactive
22 | C=CCC1=C(C)[C@@H](OC(=O)[C@@H]2[C@@H](C=C(C)C)C2(C)C)CC1=O | inactive
23 | CCNc1nc(Cl)nc(NCC)n1 | inactive
24 | CN(C)C(=S)SSC(=S)N(C)C | inactive
25 | CC(C)(C)c1ccc(CSc2cnn(C(C)(C)C)c(=O)c2Cl)cc1 | inactive
26 | COC(=O)N(OC)c1ccccc1COc1ccn(-c2ccc(Cl)cc2)n1 | inactive
27 | COc1cnc(OC)n2nc(NS(=O)(=O)c3c(OCC(F)F)cccc3C(F)(F)F)nc12 | inactive
28 | COC(=O)c1ccccc1C(=O)OC | inactive
29 | COP(=S)(OC)Oc1nc(Cl)c(Cl)cc1Cl | inactive
30 | COc1nc(C)nc(NC(=O)NS(=O)(=O)c2ccccc2CCC(F)(F)F)n1 | inactive
31 | COP(N)(=O)SC (centres undefined) | inactive
32 | CCc1nn(C)c(C(=O)NCc2ccc(C(C)(C)C)cc2)c1Cl | inactive
33 | CC(C)C1(C)N=C(c2nc3ccccc3cc2C(=O)O)NC1=O (centres undefined) | inactive
34 | CO/C=C(/C(=O)OC)c1ccccc1Oc1cc(Oc2ccccc2C#N)ncn1 | inactive
